Experimental data: PubChem BioAssay AID1814 (Broad Institute, 2009)
Among all 300,000 compounds or so, about 22,000 (7.3%) were called active. Inconclusive results (about 2%) are left out. Rule as the data show it: active = activity score below about -60%; inconclusive = mostly about -28% to -61%; inactive = positive scores. The entries come from a sample that favours actives as a whole.

experiment: Activators via SNCA 5'UTR binding, MLPCN (AID 1814); details: alpha-synuclein 5'UTR reporter, activators screen; active compounds read low; tested at 7.5 µM

Row | Compound | activity score
1 | CCc1ccc(NC(=O)Nc2ccncc2)cc1 | -76.8% (active)
2 | Cc1ccc(-c2cc(C(=O)NCc3cn(C)nc3C)c3cc(Br)ccc3n2)cc1 | -87.5% (active)
3 | O=S(=O)(c1ccc(Br)cc1)N1CCC(c2nc3ccccc3[nH]2)CC1 | 78.3% (inactive)
4 | CC(C)(C)c1csc(NC2=NS(=O)(=O)c3ccccc32)n1 | -127% (active)
5 | COC(=O)c1sc(NC(=O)c2ccc(OC)cc2OC)nc1C | 101% (inactive)
6 | Cc1cccc(Nc2nc(-c3ccccc3)cs2)n1 | -106% (active)
7 | Oc1ccc(-c2cccc(-c3ccc(O)cc3)c2)cc1 | -135% (active)
8 | CCOc1ccc2cc(C#N)c(SCC(=O)OC)nc2c1 | -145% (active)
9 | CCOc1cc2[nH]c(=S)n(Cc3ccc(C(=O)N4CCN(C)CC4)cc3)c(=O)c2cc1OCC | 86.1% (inactive)
10 | C/C(=N\NC(=O)c1ccccc1F)c1ccccn1 | 83% (inactive)
11 | c1ccc(CSc2nnc(-c3ccco3)n2Cc2ccccc2)cc1 | -126% (active)
12 | COc1ccc2ccccc2c1CNCc1ccccn1 | -104% (active)
13 | CC(=O)Nc1cccc(C(=O)OCC(=O)NCc2cc(C)c(O)c(C)c2)c1 | -62.5% (active)
14 | O=C(NCc1cccnc1)C(=O)Nc1nc(-c2ccccc2)cs1 | -99% (active)
15 | COc1cc2ccccc2cc1C(=O)Nc1ccccc1C | -118% (active)
16 | COc1ccc2nc(Nc3nc(-c4cc5ccccc5oc4=O)cs3)sc2c1 | -131% (active)
17 | COc1ccc(/C=C2\SC(=O)N(CCC(=O)NC3CCS(=O)(=O)C3)C2=O)cc1 (centres undefined) | -71.6% (active)
18 | CC(=O)c1ccc(NC(=O)CSC(=S)N2CCCC2)cc1 | -76.2% (active)
19 | O=C(N/N=C/c1ccc([N+](=O)[O-])o1)c1cccc(S(=O)(=O)N2CCOCC2)c1 | -81.1% (active)
20 | C/C(=N\NC(=O)Cc1ccc(Cl)cc1)c1ccccn1 | 85.6% (inactive)
21 | CC(Cc1cccs1)NC(=O)NC1CCCCC1 (centres undefined) | -95.9% (active)
22 | CCOc1ccc(NC(=O)CCNC(=O)c2ccc(Br)cc2)cc1 | -69.9% (active)
23 | CC[C@H]1CN2CCc3cc(OC)c(OC)cc3[C@@H]2C[C@@H]1C[C@H]1NCCc2cc(OC)c(OC)cc21 | 109% (inactive)
24 | O=C(OCC(=O)c1cccs1)C1=COCCO1 | -103% (active)
25 | CN(C)c1nc(N)nc(CSc2nnnn2-c2cccc3ccccc23)n1 | 68.9% (inactive)
26 | Cc1cccc(N2C(=O)C3C(c4ccccc4)OC4(C(=O)c5ccccc5C4=O)C3C2=O)c1 (centres undefined) | -66.3% (active)

Row | Compound | activity score
27 | CCC(C)Cn1c(O)cc2nn(-c3nc4ccccc4s3)c(=O)c-2c1C (centres undefined) | 97.8% (inactive)
28 | Clc1ccc(-c2csc(-c3ccncc3)n2)cc1 | -135% (active)
29 | S=C(Nc1ccc2c(c1)OCO2)N1CCCC1 | -93.7% (active)
30 | O=C(NCCCn1ccnc1)c1cc(-c2ccccc2)on1 | -632% (active)
31 | Oc1ccc(/C=N/Nc2ccc(C(F)(F)F)cn2)cc1O | -195% (active)
32 | Cc1cccc(-n2ncc3c(N4CCc5ccccc54)ncnc32)c1 | -164% (active)
33 | Cc1ccc2nc(-c3ccc(NC(=O)CN(C)S(=O)(=O)c4ccccc4)cc3)sc2c1 | -67.2% (active)
34 | NC(=O)c1c(NC(=O)c2ccccc2)sc2c1CCCC2 | -148% (active)
35 | C=CCNC(=O)c1ccc2c3n(nc2c1)-c1ccc(C)cc1CO3 | -197% (active)
36 | O=C(CN1C(=O)S/C(=C\c2ccccc2Cl)C1=O)NC1C=CS(=O)(=O)C1 (centres undefined) | -83.8% (active)
37 | O=C(c1cc(-c2ccc(Cl)cc2)on1)N1CCN(c2ccccc2)CC1 | -113% (active)
38 | CCOc1ccc(N/C=C/C(=O)c2cc(OC)c(OC)c(OC)c2)cc1 | -117% (active)
39 | Cc1ccn2cc(-c3nonc3C)cc2c1 | -128% (active)
40 | Cc1sc2ncnc(Sc3nc4ccccc4s3)c2c1C | -71% (active)
41 | COc1ccc(/C=C/C(=O)Nc2ccc(C34CC5CC(CC(O)(C5)C3)C4)cc2)cc1OC | 76.5% (inactive)
42 | COc1cccc(/C=C/C(=O)Nc2ccc3c(c2)OCCO3)c1 | -94% (active)
43 | CC1CCCN(c2ccc(C(=O)NCCc3ccccc3)cn2)C1 (centres undefined) | -104% (active)
44 | COc1ccc(/C=N/Nc2nc3ccccc3c(=O)[nH]2)cc1 | -125% (active)
45 | CC1CCCCN1S(=O)(=O)c1ccc(C(=O)Nc2nnc(-c3cccs3)o2)cc1 (centres undefined) | 89.9% (inactive)
46 | O=C(Nc1ccc(Cl)cn1)Nc1cccs1 | -78.6% (active)
47 | CCC(=O)Nc1ccc(C(=O)Nc2cccc(OC)c2)cc1 | -74.7% (active)
48 | COC(=O)c1c(NC(=O)COc2ccc(Cl)cc2Cl)sc2c1CC(C)(C)NC2(C)C | 102% (inactive)
49 | CCn1c(=O)c2cc(C(=O)Nc3cccc(C(C)=O)c3)sc2c2ccccc21 | -66.3% (active)
50 | COc1cc(/C=N/Nc2nc3ccccc3s2)ccc1O | -82.9% (active)
51 | CC1CCc2sc3nc(N4CCN(CCO)CC4)n4ncnc4c3c2C1 (centres undefined) | -73.1% (active)
52 | O=C(c1cc(COc2ccc(F)c(F)c2)on1)N1CCOCC1 | -68.2% (active)

Row | Compound | activity score
53 | C/C(=C\c1ccco1)CN1CCC(N2CCC(C(=O)N3CCOCC3)CC2)CC1 | -135% (active)
54 | S=C(Nc1cccc(Cl)c1)Nc1ccc2cn[nH]c2c1 | -89.3% (active)
55 | OCCCNc1nccc(-c2cc(Nc3cccc(Cl)c3)ncn2)n1 | 73.3% (inactive)
56 | O=C(NNC(=O)c1cc2c(s1)CCCC2)c1ccccc1 | -80.5% (active)
57 | CCOc1ccc(N2C(=O)CC(N(O)c3ccccc3)C2=O)cc1 (centres undefined) | -65% (active)
58 | O=C1C(C=NCC2CCCO2)=C(O)c2ccccc21 (centres undefined) | -95.6% (active)
59 | COc1ccc(NC(=O)CS(=O)(=O)c2ccccc2)cc1 | -62.5% (active)
60 | COc1c(O)cc2oc(-c3ccc(O)c(O)c3)cc(=O)c2c1O | -140% (active)
61 | CCOc1ccc2[nH]c3nc(SCC(=O)NC4CCCC4)nnc3c2c1 | -73.1% (active)
62 | COc1ccc(Nc2cc(=O)oc3ccccc23)cc1 | -97.7% (active)
63 | Cc1ccn(-c2cccc(-n3ccc(C)n3)n2)n1 | -93% (active)
64 | c1ccc(Nc2nc(-c3ccncc3)cs2)nc1 | -108% (active)
65 | CCc1nnc(NC(=O)/C=C/c2ccc(C)o2)s1 | -74.1% (active)
66 | N#CC1=C(N)Oc2cc(O)ccc2C1C1CCCCC1 (centres undefined) | -65.6% (active)
67 | Cc1ccc(NC(=O)Nc2cccnc2)cc1 | -97.5% (active)
68 | Cc1ccc(NC(=O)Nc2cccc(C(F)(F)F)c2)nc1 | -115% (active)
69 | CCOc1ccc(/C=N/NC(N)=S)cc1 | -63.3% (active)
70 | Nc1cccc(CCc2nc3ccccc3[nH]2)c1 | -77.9% (active)
71 | O=C(Nc1cccnc1Cl)c1cc(-c2ccccc2O)on1 | -179% (active)
72 | c1ccc(-c2nccc(-c3ccc(-n4cnc5ccccc54)cc3)n2)nc1 | -88% (active)
73 | COc1ccc(-c2nnc(SC(C)C#N)o2)cc1 (centres undefined) | -98.3% (active)
74 | COc1ccc(C(=O)Nc2cc(C)c(NC(=O)c3ccccc3OC)cn2)cc1 | -115% (active)
75 | COc1ccc(NCCc2ccccn2)cc1 | -134% (active)
76 | CN(C)S(=O)(=O)c1ccc2oc(SCC(=O)Nc3ccccc3F)nc2c1 | -147% (active)
77 | O=C(NC1CCCCCCC1)c1cccs1 | -77.8% (active)
78 | Fc1cccc(Cl)c1CSc1ccc(-c2ccco2)nn1 | -172% (active)

Row | Compound | activity score
79 | O=C(/C=C/c1cnc2ccccc2n1)NC1CCCCCC1 | -94.3% (active)
80 | Cc1cc(=O)oc2cc(OCC3CC(c4ccccc4Cl)=NO3)ccc12 (centres undefined) | -132% (active)
81 | COc1cc(/C=C(\C#N)c2nc3c(s2)CC(C)CC3)ccc1O (centres undefined) | -208% (active)
82 | O=C(Nc1ccc(S(=O)(=O)N2CCOCC2)cc1)c1ccc2ncsc2c1 | -76.4% (active)
83 | O=C(c1cc(-c2ccccc2O)on1)N1CCCC1 | -142% (active)
84 | O=C(c1cc(-c2ccc(O)cc2)on1)N1CCCc2ccccc21 | -95.6% (active)
85 | CC(=O)Nc1ccc(/C=N/NC(=O)c2cccs2)cc1 | -159% (active)
86 | CSc1ccccc1-c1nnc(-c2ccc(Cl)cc2)o1 | -146% (active)
87 | CSc1cccc(NC(=S)N(C(C)C)C(C)c2ccccn2)c1 (centres undefined) | -66.1% (active)
88 | CNc1[nH]ncc1[N+](=O)[O-] | -74.2% (active)
89 | NC(=O)COc1ccc(C23CC4CC(CC(C4)C2)C3)cc1 | -101% (active)
90 | COc1cc(OC)cc(C(=O)Nc2ccc(-c3nc4ccccc4o3)c(O)c2)c1 | -61.8% (active)
91 | CC(C)Cc1cc(C(=O)Nc2cc(Br)ccc2O)no1 | -135% (active)
92 | O=C1N/C(=C/c2cccn2-c2ccccc2)C(=O)N1c1cccc(Cl)c1 | -65.3% (active)
93 | COCCNC(=O)c1ccc2nc(Cc3ccc(OC)c(OC)c3)oc2c1 | -80.1% (active)
94 | Cc1ccc(-n2c(C)cc(/C=C(\C#N)C(=O)NCC3CCCO3)c2C)cc1 (centres undefined) | -133% (active)
95 | CCCCOC(=O)c1[nH]c(C)c(C(=O)OC)c1C | -134% (active)
96 | Cc1cccc(NC(=O)c2ccc([N+](=O)[O-])o2)c1 | -159% (active)
97 | Cc1nn2c3cc(N4CCOCC4)ccc3nc2c2ccccc12 | -149% (active)
98 | Cc1ccc(-c2csc(NC(=O)c3cnccn3)n2)cc1C | -97.7% (active)
99 | COC(=O)c1ccc(CNC(=O)c2ccc3oc(C(C)C)nc3c2)cc1 | -95.9% (active)
100 | C/C(=C\C(=O)c1ccccc1)Nc1cccc(O)c1 | -246% (active)
101 | Cc1csc(NC(=O)c2ccc(C)s2)n1 | -174% (active)
102 | Cc1ccnc(NC(=O)CCNS(=O)(=O)c2ccc(C)c(C)c2)c1 | -87.9% (active)
103 | C/C(=N\NC(=O)OC(C)(C)C)c1ccc[nH]1 | -122% (active)
104 | COc1cc(SC)ccc1C(=O)Nc1nc(C)cs1 | 96.2% (inactive)
